Screens as filed in PubChem BioAssay.
Hits are enriched below; roughly 0.77% of the tested compounds scored in any of these assays.
GCN5L2 inh: inhibitors of human GCN5L2 histone acetyltransferase; Q92830; GCN5L2 HAT assay, ThioGlo1 CoA-SH fluorescence; Potency, µM (series often up to 58.9 µM), inactives show at the highest dose activity change, negative = inhibition, most hits filed as inhibitors; 390,000 tested, 0.21% active; also: potency is read from the fitted curve at half-maximal effect; % is scaled to controls: 0 for no effect and ±100 for the full control effect
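Fluorescence readout, Ex340nm/Em540nm: ThioGlo1 (50uM final) reacts with free CoA thiol released as 20nM GCN5L2 acetylates H3(1-25) peptide (75uM) using acetyl-CoA (70uM). Compound and enzyme sat 15 min beforehand; 20 min room-temperature reaction.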
RGS12 GoLoco inh: inhibitors of human Gai1-RGS12 GoLoco interaction (red fluorophore) | P63096 | Gai1:RGS12 GoLoco peptide FP, rhodamine, 10 min | Potency, µM (top dose mostly 61.6 µM), without a hit: at the top dose activity, negative = inhibition, most hits filed as inhibitors | 230,000 tested, 0.44% active; active = well fitted inhibition curve with a large enough effect, not every such curve was filed as active; inactive = no such curve, though single readings can be large or run the other way; also: potency is read from the fitted curve at half-maximal effect; % is scaled to controls: 0 for no effect and ±100 for the full control effect; nearly all actives have a fitted effect of over 30% in size
Target sequence (P63096 whole entry, looked up): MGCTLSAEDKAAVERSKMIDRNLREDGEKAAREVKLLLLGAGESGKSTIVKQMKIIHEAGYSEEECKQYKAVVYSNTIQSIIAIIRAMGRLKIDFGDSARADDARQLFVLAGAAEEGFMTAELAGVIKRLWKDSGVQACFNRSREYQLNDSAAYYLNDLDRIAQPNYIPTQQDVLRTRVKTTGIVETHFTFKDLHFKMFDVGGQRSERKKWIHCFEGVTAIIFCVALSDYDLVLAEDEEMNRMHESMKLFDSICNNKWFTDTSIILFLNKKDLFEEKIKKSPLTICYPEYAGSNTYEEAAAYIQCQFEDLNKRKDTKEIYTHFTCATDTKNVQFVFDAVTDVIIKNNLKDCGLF
Vif-A3G inh: blocks the Vif interaction with human APOBEC3G | 410,000 tested, 0.076% active | HeLa A3G-eYFP + Vif (tagged APOBEC3G with the HIV-1 protein that degrades it), YFP fluorescence, overnight | Potency, µM (titrated, usually from 46.1 µM), for the others: at the top dose activity, negative = active, hits mostly inhibitors; also: potency is read from the fitted curve at half-maximal effect; % is scaled to controls: 0 for no effect and ±100 for the full control effect; nearly all actives have a fitted effect of over 60% in size
Target sequence (Q9HC16 whole entry, looked up): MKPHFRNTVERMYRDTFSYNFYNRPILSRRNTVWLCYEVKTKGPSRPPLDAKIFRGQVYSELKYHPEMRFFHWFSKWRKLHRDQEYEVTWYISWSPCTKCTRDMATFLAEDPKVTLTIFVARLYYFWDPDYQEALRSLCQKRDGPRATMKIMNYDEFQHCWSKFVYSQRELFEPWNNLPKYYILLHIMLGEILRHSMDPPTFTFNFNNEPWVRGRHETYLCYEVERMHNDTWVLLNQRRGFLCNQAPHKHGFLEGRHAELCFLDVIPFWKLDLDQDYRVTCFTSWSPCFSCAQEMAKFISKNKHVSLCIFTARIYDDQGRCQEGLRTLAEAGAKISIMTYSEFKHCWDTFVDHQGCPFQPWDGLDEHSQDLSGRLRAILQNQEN
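Read-out is eYFP fluorescence (Ex 488/Em 500-530) from Vif-expressing HeLa A3G-eYFP cells; more signal means A3G escaped Vif-mediated degradation. Cells plated overnight, compound pinned in, incubated overnight at 37 deg C.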
IL-2 act: activators of IL-2. 360,000 tested, 0.065% active. IL-2 activation reporter assay, cell-based qHTS; stimulated with anti-CD3/CD4/CD28 beads; in transgenic mouse T cells. activation, % (series mostly up to about 46 µM); in the data active = activation above about 50%; inconclusive = mostly about 30% to 49%; also: 0% is about no effect
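Unstimulated transgenic mouse T cells, 750 per well, received compound and, after 60 minutes, anti-CD3/anti-CD4 bead plus anti-CD28 stimulation. EGFP and DsRed were quantified after 18 hours.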
Vif-APOBEC3F blk: inhibitors of Vif-A3F interaction. HeLa A3F-eYFP + Vif (tagged APOBEC3F with the HIV-1 protein that degrades it), YFP fluorescence increase. Potency, µM (highest dose often 46.1 µM), inactives show at the highest dose activity, negative = active. 390,000 tested, 0.2% active. AID 602313; also: potency is read from the fitted curve at half-maximal effect; % of control where 0% means no effect; nearly all actives have a fitted effect of over 65% in size
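HeLa cells stably expressing A3F-eYFP plus Vif, plated and incubated overnight at 37 deg C, then exposed to compounds overnight at 37 deg C. Blocked degradation read as raised yellow fluorescence (Ex 488/Em 500-530).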
PKM2 act: increases activity of human pyruvate kinase M2. P14618. 260,000 tested, 0.34% active. purified PKM2, Kinase-Glo ATP luminescence, activation; response scale: 0% is enzyme alone, no compound. Potency, µM (highest dose often 57.5 µM), without a hit: top-dose activation, usual class: activators; also: potency is read from the fitted curve at half-maximal effect; % is scaled to controls: 0 for no effect and ±100 for the full control effect; nearly all actives have a fitted effect of over 55% in size
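hPK-M2, >95% pure; 0.1 mM ADP / 0.5 mM PEP final; imidazole pH7.2 buffer w/ 7 mM MgCl2, 50 mM KCl; 1 h RT; Kinase-Glo lum. Intermediate enzyme activity for dual inhibitor/activator qHTS.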
HeLa tox: HeLa cytotoxicity, CellTiter-Glo readout | shares compounds with PKM2 act | HeLa viability, CellTiter-Glo ATP luminescence, 24 h | activity change, negative = cytotoxicity, % at 57.5 µM | 230 tested, under 10 active | AID 1898; also: % of control where 0% means no effect
Numbers without * were called inactive; ? = inconclusive; nt = not tested or not shown; [ ] = remark or other dose. Unless noted, calls follow the shape of the dose curve; as a rule, active = well fitted curve in the direction sought with a large enough effect; inconclusive = small, poorly fitted or top-dose-only effect, or another doubt; inactive = no such curve, though single readings can be large; an effect the other way counts as inactive or inconclusive.

SMILES	GCN5L2 inh	RGS12 GoLoco inh	Vif-A3G inh	IL-2 act	Vif-APOBEC3F blk	PKM2 act	HeLa tox
O=C1CN(S(=O)(=O)c2c(F)cccc2F)CCN1S(=O)(=O)c1ccc2c(c1)OCCO2	nt	nt	nt	nt	nt	nt	0.0
CSc1nsc2nc(=O)c(/C=C3\C(C)=Nc4ccc(C)cc43)c(N)n12	-12.9%	33.0%	?	1.3	?	-18.1%	nt
O=S(=O)(c1ccc2c(c1)OCCO2)N1CCN(S(=O)(=O)c2cc(F)c(F)cc2F)CC1	nt	nt	nt	nt	nt	nt	-5.0
CCc1nnc(NC(=O)CSc2nnc3c4ccccc4n(C)c3n2)s1	?	12.7%	-0.6%	0.6	-18.8%	1.41µM*	-2.0
Cc1ccccc1NS(=O)(=O)c1ccc2c(c1)n(C)c(=O)n2C	-1.1%	-2.2%	-15.4%	-0.3	-2.2%	2.51µM*	2.7
COCCN(C(=O)Cc1cccs1)C(C(=O)NCc1ccc(OC)cc1)c1ccc(C)cc1 (centres undefined)	-5.9%	46.6%	0.5%	-0.6	-12.5%	3.0%	nt
CCc1ccc(S(=O)(=O)Nc2ccc(O)c3c(=O)cc(-c4ccccc4Cl)oc23)cc1	-18.8%	3.0%	0.1%	-0.1	6.7%	3.0%	nt
c1ccc2c(SCc3cn4ccccc4n3)nncc2c1	5.2%	2.9%	0.1%	-0.3	-4.2%	4.47µM*	-13.5
O=C(O)c1cc(-c2ccco2)nn1-c1cccc(Cl)c1	?	10.8%	-2.1%	-1.4	4.6%	25.1µM*	-1.1
Cc1cccc(NC(=S)NC(=O)C2CC2)c1	1.2%	nt	nt	nt	nt	4.4%	nt
CC(O)c1nc2ccccc2n1Cc1nnc(-c2ccc(Cl)cc2)o1 (centres undefined)	-1.0%	8.6%	-0.4%	-2.0	7.7%	7.94µM*	0.0
Cc1ccc(NNC(=S)Nc2ccc(C(C)C)cc2)c(C)c1	0.2%	1.3%	0.8%	-0.7	4.8%	-2.2%	nt
O=S(=O)(c1ccccc1)N1CCN(S(=O)(=O)c2ccc3c(c2)OCCO3)CC1	nt	nt	nt	nt	nt	nt	0.0
Cc1cc2c(s1)c1cnn(Cc3cccc(F)c3)c(=O)c1n2C	nt	nt	nt	nt	nt	nt	-2.5
CC(C)CNc1ncnc2c1ncn2[C@H]1CN(Cc2ccncc2)C[C@@H](CO)O1	nt	nt	0.4%	-0.5	nt	nt	nt
Cc1ccc(-c2nc3ccccc3c(=O)n2NC(=O)c2cccs2)cc1	?	-6.3%	1.3%	-0.6	-19.8%	-12.2%	nt
COc1cc(C2C3=C(CCCC3=O)Nc3c2c(C)nn3-c2cccc(C)c2)cc(OC)c1O (centres undefined)	-13.4%	6.6%	5.2%	-1.3	-21.2%	7.08µM*	?
Cc1c(C(=O)N2CCOCC2)[nH]c2c1C(=O)CC(c1ccccc1Cl)C2 (centres undefined)	-2.5%	9.3%	?	-3.1	-2.8%	15.8µM*	-13.6
CC(C)c1ccc(S(=O)(=O)c2cc3cc(Br)ccc3oc2=O)cc1	-13.4%	-13.9%	-5.4%	0.1	-6.3%	0.562µM*	-12.3
O=C(Cc1cccc(NC(=O)C2CCN(C(=O)c3ccccc3)CC2)c1)Nc1cccc(C(=O)N2CCOCC2)c1	nt	nt	-5.1%	0.0	2.3%	nt	nt
COc1cccc(-c2nn(C)c3sc(C(=O)NCc4ccc(C)o4)cc23)c1	-11.5%	98.6%	-0.2%	-1.0	-2.5%	2.51µM*	?
Cc1cc(NC(=O)CSc2ccc(-c3cccc([N+](=O)[O-])c3)nn2)no1	-1.5%	-1.4%	5.1%	-0.2	-6.6%	3.2%	nt
O=S(=O)(c1ccc2c(c1)OCCO2)N1CCN(S(=O)(=O)c2ccc(F)cc2F)CC1	nt	nt	nt	nt	nt	nt	0.0
CC(=O)c1cc2c(s1)c1cnn(Cc3ccccc3F)c(=O)c1n2C	nt	nt	nt	nt	nt	nt	-0.7
Cn1c(=O)[nH]c(=O)c2c1nc(SCC(=O)Nc1ccccc1)n2Cc1ccccc1	-2.6%	6.3%	-9.9%	0.2	0.4%	1.58µM*	?
SMILES	GCN5L2 inh	RGS12 GoLoco inh	Vif-A3G inh	IL-2 act	Vif-APOBEC3F blk	PKM2 act	HeLa tox
O=C(Nc1nc2n(n1)C(c1ccccc1)C=C(c1ccc(Cl)cc1)N2)c1ccco1 (centres undefined)	-10.9%	nt	-10.8%	nt	-18.6%	nt	nt
O=C(O)c1cc(-c2cccs2)nn1-c1cccc(Cl)c1	-13.0%	-8.3%	3.6%	1.4	-27.3%	nt	nt
O=C1c2cccc3c(N4CCCCC4)ccc(c23)C(=O)N1CCO	0.2%	16.6%	?	2.9	?	-1.4%	nt
O=[N+]([O-])c1ccc(NCCCNS(=O)(=O)c2ccccc2)c(Cl)c1	-6.5%	1.5%	-0.6%	-1.8	1.4%	7.94µM*	-28.5
O=C(C1=NN[C@@H]2C(=O)N(Cc3ccccc3)C(=O)[C@H]12)c1ccc(F)cc1	-6.1%	4.2%	1.2%	1.8	-8.9%	-0.2%	nt
Cc1cc(C)nc(SCC(=O)Nc2ccc(S(=O)(=O)N3CCCCC3)cc2)n1	-13.5%	10.3%	-7.8%	-3.7	1.6%	-3.8%	nt
Clc1ccc(SCc2cn3ccccc3n2)cc1	2.1%	13.5%	-0.2%	0.1	-3.2%	0.0%	nt
C[C@H]1CN(S(=O)(=O)c2c(F)cccc2F)CCN1S(=O)(=O)c1ccc2c(c1)OCCO2	-12.4%	nt	-0.6%	0.8	2.3%	nt	0.0
Cn1c(=O)c2[nH]c(=S)n(Cc3ccccc3)c2n(C)c1=O	nt	nt	0.6%	0.0	-2.0%	nt	nt
O=C(Cc1cccs1)N1CCCC(c2nc3c(nnn3Cc3cccc(Cl)c3)c(=O)[nH]2)C1 (centres undefined)	-4.9%	3.6%	-5.6%	-2.1	-7.5%	15.8µM*	-11.8
Cn1c2cc(S(C)=O)sc2c2cnn(Cc3ccccc3F)c(=O)c21 (centres undefined)	nt	nt	nt	nt	nt	nt	9.6
Cc1cc(C(=O)Nc2nc3c(s2)CCCC3)cs1	-5.8%	-0.6%	0.4%	2.2	-13.3%	-13.4%	nt
CCCOc1ccccc1C1C(C(=O)OC)=CN(C(C)C)C=C1C(=O)OC	0.7%	11.5%	0.4%	3.0	-6.6%	0.2%	nt
COc1cccc(NC(=O)CSc2nnc(-c3ccc(C)cc3)o2)c1	-2.8%	-0.1%	0.1%	-1.6	-1.5%	1.26µM*	8.5
Cc1cccc(N2CCN(C(=O)c3c(C)nn(Cc4ccccc4Cl)c3C)CC2)c1C	-8.6%	9.5%	1.7%	-2.8	2.2%	3.55µM*	?
CCOC(=O)C1=C(C)N(Cc2ccccc2)C(=O)NC1c1ccccc1OS(=O)(=O)c1ccccc1[N+](=O)[O-] (centres undefined)	nt	nt	1.2%	-0.3	-1.1%	nt	nt
O=C1CCCC2=C1C(c1ccc(Br)cc1)c1c([nH]c(=S)[nH]c1=O)N2 (centres undefined)	?	-17.1%	-4.7%	-3.0	2.0%	9.3%	nt
